Compounds with a hit are over-represented: about 5.2% of the library has one in this group of screens.
TrxR1 substrate = qHTS Assay for Substrates of Mammalian Selenoprotein Thioredoxin Reductase 1 (TrxR1): qHTS; purified TrxR1 substrate turnover, NADPH consumption readout; Potency, µM (top dose mostly 114 µM); 390,000 compounds, 0.01% hits; AID 588456, 2011; also: nearly all actives have a fitted effect of over 50% in size
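Rat TrxR1, dispensed at 90 nM, was prereduced with 400 uM NADPH (final) for 5 min at ~22 deg C, then incubated with compound 15 min before 400 uM selenite. A first-read NADPH fluorescence drop versus no-compound background flagged substrates.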
rTrxR1 inhibitor = qHTS Assay for Inhibitors of Mammalian Selenoprotein Thioredoxin Reductase 1 (TrxR1): qHTS; Thioredoxin reductase 1, cytoplasmic (Rattus norvegicus), O89049; recombinant rTrxR1, NADPH fluorescence consumption, selenite substrate; Potency, µM (highest dose often 114 µM), hits mostly inhibitors; AID 588453, 2011; 390,000 compounds, 1% hits; also: nearly all actives have a fitted effect of over 65% in size
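Rat TrxR1 (90 nM in the dispensed reagent) was pre-reduced with 400 uM NADPH for 5 min at room temperature, then incubated with compound for 15 min. After 400 uM selenite was added, NADPH fluorescence (Ex 340/Em 450 nm) was followed for 8 min.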
PLK1 PBD inh = qHTS for Inhibitors of PLK1-PDB (polo-like kinase 1 - polo-box domain): Primary Screen; 360,000 compounds, 2.8% hits; Plk1 PBD binding of FITC phosphopeptide, fluorescence polarization; Potency, µM, actives largely listed as inhibitors; AID 720504, 2013; also: series mostly up to about 57 µM; nearly all actives have a fitted effect of over 65% in size
Target sequence (P53350 whole entry, looked up, the tested form may be a part): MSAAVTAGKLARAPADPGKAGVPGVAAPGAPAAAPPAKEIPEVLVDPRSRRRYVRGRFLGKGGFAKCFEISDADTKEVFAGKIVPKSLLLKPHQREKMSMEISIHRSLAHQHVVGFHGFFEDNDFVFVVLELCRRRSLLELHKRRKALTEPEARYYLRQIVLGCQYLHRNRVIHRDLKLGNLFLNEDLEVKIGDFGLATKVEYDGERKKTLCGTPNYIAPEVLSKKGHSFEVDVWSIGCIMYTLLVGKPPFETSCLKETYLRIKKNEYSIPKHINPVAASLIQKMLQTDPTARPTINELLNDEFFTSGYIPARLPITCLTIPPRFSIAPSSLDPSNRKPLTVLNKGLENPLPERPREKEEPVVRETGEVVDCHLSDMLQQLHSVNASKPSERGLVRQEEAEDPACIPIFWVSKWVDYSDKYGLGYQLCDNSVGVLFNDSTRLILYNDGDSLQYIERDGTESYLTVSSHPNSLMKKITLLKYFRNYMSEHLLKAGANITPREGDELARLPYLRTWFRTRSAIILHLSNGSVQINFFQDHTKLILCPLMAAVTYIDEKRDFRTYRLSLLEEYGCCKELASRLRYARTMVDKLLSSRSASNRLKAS
VDR inh = Inhibitors of the vitamin D receptor (VDR): qHTS; VDR-SRC2-3 peptide fluorescence polarization, 2 h; Potency, µM, hits mostly inhibitors; 400,000 compounds, 0.93% hits; AID 504847, 2011
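The screen uses fluorescence polarization to detect compounds that interfere with recruitment of the SRC2-3 coactivator peptide to VDR; plates are read after 2 h at room temperature.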
mIDH1 inhibitor = qHTS for Inhibitors of mutant isocitrate dehydrogenase 1 (IDH1): qHTS | Isocitrate dehydrogenase [NADP] cytoplasmic (Homo sapiens), O75874 | Potency, µM (top dose mostly 76.6 µM), most hits filed as inhibitors | 390,000 compounds, 0.093% hits | IDH1-R132H enzyme, NADPH consumption, diaphorase/resazurin fluorescence | AID 602179, 2012; also: nearly all actives have a fitted effect of over 65% in size
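IDH1-R132H (0.5 ug/mL) preincubated 30 min with compound, then NADPH (0.016 mM) and alpha-KG (2 mM) added; 80 min at RT, pH 7.5. Remaining NADPH coupled via diaphorase/resazurin to fluorescence (540/590 nm); concentration-response curves normalized to no-enzyme control.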
Sfp PPTase inh = qHTS Assay for Inhibitors of Bacillus subtilis Sfp phosphopantetheinyl transferase (PPTase); 4'-phosphopantetheinyl transferase ffp (Bacillus subtilis), Q9F4F7; Biochemical Sfp PPTase activity, qHTS; Potency, µM, usual class: inhibitors; 310,000 compounds, 3.5% hits;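 also: the enzyme is Sfp with the accession as filed and its product quenches rhodamine fluorescence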
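Compounds were incubated with enzyme (final 15 nM) for 15 min at room temperature before substrate addition started the reaction. Fluorescence at 525 nm excitation, 598 nm emission was recorded immediately and after 30 minutes.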
A number is an active result; - = inactive; ? = inconclusive; . = no result shown; ! = repeats disagree; [ ] = dose if it differs, or a comment. Calls follow the shape of the dose curve; as a rule, active = well fitted curve in the direction sought with a large enough effect; inconclusive = small, poorly fitted or top-dose-only effect, or another doubt; inactive = no such curve, though single readings can be large; an effect the other way counts as inactive or inconclusive.

SMILES	TrxR1 substrate	rTrxR1 inhibitor	PLK1 PBD inh	VDR inh	mIDH1 inhibitor	Sfp PPTase inh
O=C(Oc1ccccc1)N1CCCCC1	.	.	-	.	-	.
CC(C)C(=O)Nc1sc2c(c1C#N)CCCCC2	-	-	-	-	-	31.6µM
CCc1ccccc1NC(=O)CCS(=O)(=O)c1ccc(Br)cc1	-	-	-	-	-	-
Cc1cc(N2CCCC2)ccc1NC(=O)CN1C(=O)NC2(CCCCC2)C1=O	-	-[11.4 µM]	-	-	-	.
O=C(CN1CCCN(S(=O)(=O)c2ccc(Br)cc2)CC1)Nc1ccc2c(c1)OCO2	.	.	.	.	.	-
Cc1ccc(C(NC(=O)N2CCOCC2)C(Cl)Cl)cc1F (configuration not stated)	-	-	27µM	-	-	-
COc1ccc(-c2csc3nc(-c4cccnc4)nc(Cl)c23)cc1OC	-	-	26.7µM	?	-	25.1µM
O=C(c1noc2c1CCc1ccccc1-2)N1CCc2ccccc2C1	.	.	.	.	.	1µM
O=S(=O)(c1ccc(NC(=S)NC2CCCC2)cc1)N1CCCC1	-	-	15µM	?	-	-
CCN(CC)CCN(Cc1cc2ccc(C)c(C)c2[nH]c1=O)C(=S)NCc1ccco1	-	-	-	-	-	56µM
CCOc1cc(C2c3c(-c4ccccc4)n[nH]c3C(=O)N2c2ccc(C(=O)O)cc2)ccc1O (configuration not stated)	-	?	?	-	-	-
O=C(N/N=C/c1cccnc1)c1ccc([N+](=O)[O-])cc1Cl	-	-	-	-	-	-
O=C1/C(=C/c2ccco2)CCc2ccccc21	-	-	-	-	-	56µM
CCOc1cc(C2NC(=O)N(C)C(C)=C2[N+](=O)[O-])ccc1OC(C)=O (configuration not stated)	-	-	-	-	-	-
O=[N+]([O-])c1ccc(Sc2cccc3cccnc23)cc1	-	-	-	-	-	-
Cc1ccc(C(=O)Nc2cccc([N+](=O)[O-])c2)cc1S(=O)(=O)Nc1cccc(C(=O)O)c1	-	-	15µM	-	-	-
O=S(=O)(NC1CC2CCC1C2)c1ccc(Br)s1 (configuration not stated)	-	-	3.36µM	-	-	-
O=C(NC1CCCCCC1)c1cccs1	-	-	-	-	-	-
COc1ccc(C(O)C(CN2CCOCC2)c2ccccc2)cc1 (configuration not stated)	-	-	-	-	-	-
CCOc1ccc(N(CC)C(=O)c2nn(-c3ccc(OC)cc3)c(=O)c3c2c2ccccc2n3C)cc1	-	-	27µM	-	-	-
Nc1n[nH]c(=S)n1/N=C1/C(=O)Nc2ccccc21	-	-	27µM	?	-	11µM
COc1ccc(C)cc1NC(=O)C1CCN(S(=O)(=O)c2cc(Br)cc3c2N(C(C)=O)CC3)CC1	-	-	.	-	-	.
CC(N)(COP(=O)(O)O)C(=O)O (configuration not stated)	.	.	.	-	.	?
Cc1ccc(S(=O)(=O)N2CCCCC2)cc1NC(=O)CNCc1ccco1	-	-	-	-	-	6.3µM
c1ccc(CNc2ccnc(-c3ccoc3)n2)cc1	.	.	.	79.4µM	.	-
Cc1ccc(S(=O)(=O)N(C)C)cc1NC(=S)Nc1cccc2ccccc12	-	-	15µM	-	-	-

Screens deposited in PubChem by National Center for Advancing Translational Sciences (NCATS).
